Here are results for 26 compounds from PubChem BioAssay (NCATS).

Unmarked numbers belong to inactive results. Results filed as inconclusive are left out. Active and inactive are the calls of the source. Unless noted, calls follow the shape of the dose curve; as a rule, active = well fitted curve in the direction sought with a large enough effect; inconclusive = small, poorly fitted or top-dose-only effect, or another doubt; inactive = no such curve, though single readings can be large; an effect the other way counts as inactive or inconclusive.

Pyruvate kinase PKM (Homo sapiens), sequence (P14618 whole entry, looked up): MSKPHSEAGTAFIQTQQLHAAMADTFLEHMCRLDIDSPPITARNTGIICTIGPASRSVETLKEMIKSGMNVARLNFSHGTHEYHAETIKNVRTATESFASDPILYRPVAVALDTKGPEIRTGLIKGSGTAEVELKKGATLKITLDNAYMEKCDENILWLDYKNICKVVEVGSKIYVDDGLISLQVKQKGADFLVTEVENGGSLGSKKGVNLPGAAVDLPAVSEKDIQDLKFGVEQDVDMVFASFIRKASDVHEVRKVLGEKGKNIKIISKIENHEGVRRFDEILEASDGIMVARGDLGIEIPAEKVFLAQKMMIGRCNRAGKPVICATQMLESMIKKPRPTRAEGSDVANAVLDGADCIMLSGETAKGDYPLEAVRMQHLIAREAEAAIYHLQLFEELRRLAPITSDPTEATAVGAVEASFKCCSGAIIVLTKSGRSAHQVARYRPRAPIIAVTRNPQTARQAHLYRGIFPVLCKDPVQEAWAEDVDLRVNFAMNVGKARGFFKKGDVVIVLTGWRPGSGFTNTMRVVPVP
3',5'-cyclic-AMP phosphodiesterase 4B (Homo sapiens), sequence (Q07343 whole entry, looked up): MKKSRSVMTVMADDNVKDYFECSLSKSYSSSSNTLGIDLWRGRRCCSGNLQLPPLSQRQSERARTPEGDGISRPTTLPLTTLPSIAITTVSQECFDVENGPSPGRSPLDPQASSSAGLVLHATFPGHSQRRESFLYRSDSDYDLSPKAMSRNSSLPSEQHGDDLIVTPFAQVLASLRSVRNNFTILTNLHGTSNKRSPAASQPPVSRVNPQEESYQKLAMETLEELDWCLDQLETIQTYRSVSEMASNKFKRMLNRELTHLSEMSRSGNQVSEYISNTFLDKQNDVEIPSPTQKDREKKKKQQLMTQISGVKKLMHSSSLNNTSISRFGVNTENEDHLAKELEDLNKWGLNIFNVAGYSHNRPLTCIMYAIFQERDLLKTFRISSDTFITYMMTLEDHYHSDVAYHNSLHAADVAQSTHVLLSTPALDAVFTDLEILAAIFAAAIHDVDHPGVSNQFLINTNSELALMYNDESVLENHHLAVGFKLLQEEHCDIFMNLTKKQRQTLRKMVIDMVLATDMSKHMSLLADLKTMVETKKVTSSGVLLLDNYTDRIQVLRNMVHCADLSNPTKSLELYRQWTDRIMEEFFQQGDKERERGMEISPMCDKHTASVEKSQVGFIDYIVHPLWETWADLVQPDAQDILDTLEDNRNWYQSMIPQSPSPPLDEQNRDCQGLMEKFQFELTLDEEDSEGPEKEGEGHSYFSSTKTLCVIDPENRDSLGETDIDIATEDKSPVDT
Alpha-galactosidase A (Homo sapiens), sequence (P06280 whole entry, looked up): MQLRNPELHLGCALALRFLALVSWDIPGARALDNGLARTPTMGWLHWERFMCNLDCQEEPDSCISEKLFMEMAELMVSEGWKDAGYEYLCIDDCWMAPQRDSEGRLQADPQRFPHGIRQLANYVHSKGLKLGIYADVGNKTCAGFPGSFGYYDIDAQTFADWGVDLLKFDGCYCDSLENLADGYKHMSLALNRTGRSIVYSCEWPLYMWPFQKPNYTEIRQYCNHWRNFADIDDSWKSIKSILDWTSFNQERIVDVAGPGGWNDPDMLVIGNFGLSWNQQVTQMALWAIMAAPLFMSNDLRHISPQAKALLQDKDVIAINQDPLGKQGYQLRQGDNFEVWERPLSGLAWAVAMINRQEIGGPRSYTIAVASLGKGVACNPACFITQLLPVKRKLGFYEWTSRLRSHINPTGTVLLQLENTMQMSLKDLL

In one experiment the target is 3',5'-cyclic-AMP phosphodiesterase 4B (Homo sapiens) (UniProt Q07343). Description: qHTS Assay for Inhibitors of PDE-IV (AID 607; active = well fitted activation curve with a large enough effect in the main read-out, with a control signal flat, not every such curve was filed as active; also: % of control where 0% means no effect). Particulars: HEK293 ACTOne CNG channel cells, membrane potential fluorescence; series mostly up to 22.9 µM; activation (PDE inhibition): at the top concentration. Summed up:
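Live HEK293 cells with a modified cyclic nucleotide-gated (CNG) channel report intracellular cAMP via membrane-potential dye fluorescence (ex 535/em 590 nm). Endogenous PDE-IV was targeted. Compounds were tested at up to 22.9 uM final; RO 20-1724 100 uM served as control.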
On the technique in general: qHTS replaces the single test concentration by a dilution series.
For `c1ccc2c(c1)CCC[C@H]2C1=NCCN1`, the “activation (PDE inhibition)” value is -12.3%. For the compound `CCC[C@H]1C[C@H](C(=O)N[C@@H]([C@H]2O[C@@H](SC)[C@@H](O)[C@@H](O)[C@@H]2O)[C@H](C)Cl)N(C)C1`, the “activation (PDE inhibition)” value was -14.3%.

With `CCN1CCC[C@@H]1CNC(=O)c1c(O)c(Cl)cc(Cl)c1OC`, the “activation (PDE inhibition)” value is 7.78%. Regarding `O=C(NC[C@@H]1CCCCN1)c1cc(OCC(F)(F)F)ccc1OCC(F)(F)F`, the “activation (PDE inhibition)” value was 28.4%.

System in a further experiment: not listed separately
Briefly: qHTS Assay for Identification of Small Molecule Agonists for Hypoxia Response Element Signaling Pathway (AID 914; active = well fitted activation curve with a large enough effect in the signal ratio, with a control signal flat, not every such curve was filed as active; the % refers to the signal ratio; also: potency is read from the fitted curve at half-maximal effect; as to activation: % of control where 0% means no effect). As to conditions: ME-180 (cervical carcinoma) HRE-bla reporter, beta-lactamase ratio, CoCl2, 17 h; activation: hits give high values. Summed up: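 Read-out: CCF4 FRET ratio of 460nm to 530nm emission (excitation 405nm) after 2.5 hours at room temperature, taken from HRE-bla ME-180 cells that had been exposed to compound and EC50 CoCl2 for 17 hours.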
In the case of `Cc1cccc(N2CC(=O)N(c3cccc(C)c3)CC2=O)c1`, the activation was 1.3%. On the same count and under the same terms, for `CCOC(=O)c1c(N)sc2c1CCC1C(=O)N(C3CCCCC3)C(=O)C21` (stereo not given) the value was -6.89%; for `CC(C)C1Cc2c(C#N)c(N)n(C)c(=S)c2CO1` (stereo not given), -0.94%; for `Cc1ccc(-n2c(SCC(=O)NCc3ccco3)nc3nc4c(cc3c2=O)COC(C)(C)C4)cc1`, -23.6%. Still for that read-out and setting: the value for `O=C(NC1CCCCC1)Nn1c(-c2ccccc2)nc2ccccc2c1=O` was 1.48%. As for `COc1ccccc1C1/C(=C(\O)c2ccc3c(c2)OCCO3)C(=O)C(=O)N1CCCN(C)C` (stereo not given), the activation is -1.93%. Consider `Cc1cc(C)nc(NC2=NCC(=O)N2c2ccc(Cl)cc2)n1`, for which the activation was 16.5%.

As for `Oc1ccccc1CNn1cnnc1`, the activation is 7.68%. Still for that read-out and setting: the value for `CCCC(CCC(=O)Nc1ccc(C(=O)OCC)cc1)C(=O)O` (stereo not given) was 10%. On the same count and under the same terms, for `COC(=O)C1=C(N)Oc2cc(C)[nH]c(=O)c2C1c1ccncc1` (stereo not given) the value was 2.44%; for `CC(C)(C)C1=Nn2c(nnc2-c2ccccn2)SC1`, -1.04%.

As for `COc1ccc(C2=Nn3c(nnc3-c3ccccn3)SC2)cc1OC`, the activation is -20.2%. Same read-out and setting: the value for `CCOc1ccc(/C(O)=C2/C(=O)C(=O)N(CCN(CC)CC)C2c2ccco2)cc1` (stereo not given) was -14.8%; that for `COc1cc(-c2cc(C(F)(F)F)n3ncc(C(=O)O)c3n2)cc(OC)c1OC` was 13.9%. As for `COC(=O)c1sc(NC(C)=O)c(C(=O)OC)c1C`, the activation was 21.1%. The same measure, in the same setting: the value for `COCCNc1nc2c(c(=O)n(Cc3ccc(OC)cc3)c(=O)n2C)n1C` was -9.75%. For `CCCCOc1ccc(C(=O)Nc2ccc(N3CCN(C(C)=O)CC3)cc2)cc1`, the Potency is 2.51 µM (active).

With `COc1cc(C2C3C(=O)N(c4ccc(F)cc4)C(=O)C3ON2c2ccccc2)ccc1O` (stereo not given), the activation is -4.56%.

Consider `Cc1cc(CC(=O)O)c(C)cc1CC(=O)O`, for which the activation was 5.91%. Regarding `CC(=O)Nc1ccccc1O`, the activation was 8.91%.

Take `O=C1C2ON(c3ccccc3)C(c3cccnc3)C2C(=O)N1Cc1ccccc1` (stereo not given): the activation was 1.83%.

System in another experiment: not listed separately
Description: qHTS Assay for Identification of Small Molecule Agonists for Thrombopoietin (TPO) Signaling Pathway (AID 917). Also: % is scaled to controls: 0 for no effect and ±100 for the full control effect. As to conditions: TPO signaling pathway reporter cells, agonist qHTS, stimulated with TPO at its EC50; series mostly up to 38.5 µM; activity, positive = activation: at the top concentration. Summed up: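 Murine Ba/F3 cells stably expressing human TPO receptor and a Glycoprotein IIb promoter–luciferase reporter were IL-3-starved overnight, then treated with compounds plus TPO (26 pM final, its EC50) for 24 hrs at 37 C; luminescence was read.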
In the case of `c1ccc2c(c1)CCC[C@H]2C1=NCCN1`, the “activity, positive = activation” value was -2.54%. Regarding `CCN1CCC[C@@H]1CNC(=O)c1c(O)c(Cl)cc(Cl)c1OC`, the “activity, positive = activation” value is -13.2%. Still for that read-out and setting: for `CN1[C@@H]2CC(OC(=O)[C@@H](CO)c3ccccc3)C[C@H]1[C@H]1O[C@H]12` (stereo not given in full) the value was -18.7%.

The target in the next experiment is Pyruvate kinase (Leishmania mexicana) (UniProt Q27686). Description: qHTS Validation Assay for Inhibitors of Leishmania Mexicana Pyruvate Kinase (AID 945).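 Also: 0% = DMSO only neutral control wells.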 Particulars: purified L. mexicana pyruvate kinase, enzyme activity, E451W mutant enzyme; series mostly up to 57.5 µM; activity change, negative = inhibition: at the top concentration. Summed up: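 Substrate mix (0.5 mM PEP, 0.1 mM ADP, 7 mM MgCl2, 50 mM KCl, pH 7.2 imidazole) received compound by pin tool, then 0.2 nM LmPYK E451W. After 1 h at room temperature, PKLight was added and luminescence measured.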
Pyruvate kinase (Leishmania mexicana), sequence (Q27686 2-499 E452W): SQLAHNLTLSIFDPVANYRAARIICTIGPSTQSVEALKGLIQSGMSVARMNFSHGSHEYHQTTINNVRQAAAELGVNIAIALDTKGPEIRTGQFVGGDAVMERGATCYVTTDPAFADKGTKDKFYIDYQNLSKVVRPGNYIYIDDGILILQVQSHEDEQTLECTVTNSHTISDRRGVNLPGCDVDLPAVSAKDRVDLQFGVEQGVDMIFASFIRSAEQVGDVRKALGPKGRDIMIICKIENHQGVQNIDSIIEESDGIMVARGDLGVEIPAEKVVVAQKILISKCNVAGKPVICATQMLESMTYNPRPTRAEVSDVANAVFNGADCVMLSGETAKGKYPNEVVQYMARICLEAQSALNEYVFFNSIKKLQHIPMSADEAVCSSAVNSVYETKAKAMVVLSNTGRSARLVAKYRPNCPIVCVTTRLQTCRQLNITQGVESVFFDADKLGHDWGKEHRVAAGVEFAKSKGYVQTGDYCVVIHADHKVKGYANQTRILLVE
Consider `c1ccc2c(c1)CCC[C@H]2C1=NCCN1`, for which the “activity change, negative = inhibition” value was 3.67%. Still for that read-out and setting: for `CCN1CCC[C@@H]1CNC(=O)c1c(O)c(Cl)cc(Cl)c1OC` the value was 2.3%; for `CN1[C@@H]2CC(OC(=O)[C@@H](CO)c3ccccc3)C[C@H]1[C@H]1O[C@H]12` (stereo not given in full), -4.76%.

For the next experiment, the target named is Pyruvate kinase PKM (Homo sapiens) (UniProt P14618). Briefly: qHTS Assay for Activators of Human Muscle Pyruvate Kinase (AID 954; active = well fitted curve in the direction sought with a large enough effect, not every such curve was filed as active;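 also: 0% = uninhibited enzyme and -100% = no enzyme or full thiadiazolimine inhibition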). As to conditions: purified human muscle pyruvate kinase, luciferase-coupled luminescence, 1 h; series mostly up to 57.5 µM; activity change, negative = inhibition: at the top concentration. Summed up:
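Enzyme was run at intermediate activity so both inhibitors and activators could be detected. ATP formed from ADP and PEP by 0.1 nM human PKM2 during a 1 h room-temperature incubation was quantified by coupled luciferase luminescence.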
Regarding `c1ccc2c(c1)CCC[C@H]2C1=NCCN1`, the “activity change, negative = inhibition” value was -13.9%. On the same count and under the same terms, the value for `CCN1CCC[C@@H]1CNC(=O)c1c(O)c(Cl)cc(Cl)c1OC` was -12.1%; that for `CN1[C@@H]2CC(OC(=O)[C@@H](CO)c3ccccc3)C[C@H]1[C@H]1O[C@H]12` (stereo not given in full) was -13.3%.

The next experiment deals with Alpha-galactosidase A (Homo sapiens) (UniProt P06280). Briefly: Counterscreen for Glucocerebrosidase Inhibitors: qHTS Assay for Human alpha-Galactosidase at pH 4.5 (AID 992). Also: 0% is about no effect. As to conditions: purified enzyme, fluorogenic substrate; series mostly up to 76.9 µM; activity change, negative = inhibition: at the top concentration. Summed up:
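Read-out is 4-methylumbelliferone fluorescence (365 nm excitation, 440 nm emission) after a pH 10 NaOH/glycine stop. Reactions held 2 nM enzyme and 80 uM substrate at pH 4.5 for 20 min at room temperature.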
(The purpose of a counterscreen is to sort out artefacts and off-target activity.)
On to `c1ccc2c(c1)CCC[C@H]2C1=NCCN1`, for which the “activity change, negative = inhibition” value is 0.994%.

As to `CCN1CCC[C@@H]1CNC(=O)c1c(O)c(Cl)cc(Cl)c1OC`, the “activity change, negative = inhibition” value is -0.0773%. Turning to `CN1[C@@H]2CC(OC(=O)[C@@H](CO)c3ccccc3)C[C@H]1[C@H]1O[C@H]12` (stereo not given in full), the “activity change, negative = inhibition” value was 0.604%.

In a further experiment the target is alpha-glucosidase (Oryza sativa, rice) (UniProt Q653V4). Description: Counterscreen for Glucocerebrosidase Inhibitors: qHTS Assay for Rice alpha-Glucosidase at pH 5.0 (AID 997).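 Also: 0% = full activity with enzyme and -100% = basal without enzyme.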 As to conditions: rice alpha-glucosidase enzyme activity; series mostly up to 76.9 µM; activity change, negative = inhibition: at the top concentration. A digest of the protocol: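 Rice alpha-glucosidase (4 nM final) with 400 uM 4-methylumbelliferyl-alpha-D-glucopyranoside in citrate buffer pH 5.0, 20 min at room temperature, stopped at pH 10; fluorescence 365/440 nm, compounds 0.7 nM–77 uM, AC50 from Hill fits.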
As to `c1ccc2c(c1)CCC[C@H]2C1=NCCN1`, the “activity change, negative = inhibition” value was 0.857%.

`CCN1CCC[C@@H]1CNC(=O)c1c(O)c(Cl)cc(Cl)c1OC`: the “activity change, negative = inhibition” value is -0.552%. Same read-out and setting: the value for `CN1[C@@H]2CC(OC(=O)[C@@H](CO)c3ccccc3)C[C@H]1[C@H]1O[C@H]12` (stereo not given in full) was -2.24%.
